# From PubChem BioAssay (EPA / NIEHS)
# Results filed as inconclusive are left out. Calls of active or inactive are those of the source. How the source made its calls, unless noted: active means hit-call score of the fitted dose curve at least 0.9, where 1 is the maximum; inactive means score below 0.9.
# What was measured:
# [1] = read-out: Interleukin-1 alpha (IL1a), IL1A (gene 3552); test: BSK_LPS_IL1a: BioMAP Diversity Plus: LPS Assay for Interleukin-1 alpha (IL1a) Biomarker Activity (AID 2283080); settings: primary human HUVEC with PBMC; actives raise or lower the signal
# In short: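 Human umbilical vein endothelial cells co-cultured with peripheral blood mononuclear cells were LPS-stimulated and exposed to test chemicals for 24 h. IL-1 alpha was quantified by ELISA, with bidirectional curve fitting against DMSO as the negative control and baseline.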
# [2] = read-out: Monocyte Chemoattractant Protein-1 (MCP1), CCL2 (gene 6347); test: BSK_LPS_MCP1: BioMAP Diversity Plus: LPS Assay for Monocyte Chemoattractant Protein-1 (MCP1) Biomarker Activity (AID 2283081); settings: primary human HUVEC with PBMC; actives raise or lower the signal;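 on AC50: secreted MCP-1 protein quantified by ELISA in culture supernatant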
# In short: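 HUVEC plus PBMC co-culture (human primary cells, LPS system) exposed to test chemical for 24 h; MCP-1 measured by ELISA. Bidirectional curve fitting against DMSO baseline; parallel SRB total-protein staining flags overt cytotoxicity.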
# [3] = BSK_LPS_PGE2: BioMAP Diversity Plus: LPS Assay for Prostaglandin E2 (PGE2) Biomarker Activity (AID 2283082); settings: primary human HUVEC with PBMC; actives raise or lower the signal
# In short: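 Endpoint derived from bidirectional curve fitting versus DMSO of ELISA-measured PGE2 in LPS-stimulated human primary vascular co-culture (HUVEC with PBMC) harvested at 24 h.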
# [4] = read-out: Macrophage colony-stimulating factor (MCSF), CSF1 (gene 1435); test: BSK_LPS_MCSF: BioMAP Diversity Plus: LPS Assay for Macrophage colony-stimulating factor (MCSF) Biomarker Activity (AID 2283083); settings: primary human HUVEC with PBMC; actives raise or lower the signal
# In short: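 Human umbilical vein endothelial cells co-cultured with peripheral blood mononuclear cells were exposed to compound for 24 h. M-CSF levels were measured by ELISA, and bidirectional curve fitting used DMSO as the negative control and baseline.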
# [5] = read-out: Tissue Factor, F3 (gene 2152); test: BSK_LPS_TissueFactor: BioMAP Diversity Plus: LPS Assay for Tissue Factor Biomarker Activity (AID 2283084); settings: primary human HUVEC with PBMC; actives raise or lower the signal
# In short: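 Human umbilical vein endothelial cells co-cultured with peripheral blood mononuclear cells were dosed and stimulated with LPS. Cell-surface CD142 was quantified by ELISA at 24 h. Activity was fitted bidirectionally against DMSO baseline.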
# [6] = read-out: Tumor necrosis factor (Homo sapiens) (UniProt P01375); test: BSK_LPS_TNFa: BioMAP Diversity Plus: LPS Assay for Tumour Necrosis Factor alpha (TNFa) Biomarker Activity (AID 2283085); settings: primary human HUVEC with PBMC; actives raise or lower the signal
# In short: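 Primary human vascular co-culture of HUVEC and PBMC; TNFa ELISA 24 h after treatment, analysed as increase or decrease relative to DMSO control.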
# [7] = read-out: Vascular cell adhesion molecule 1 (VCAM1), VCAM1 (gene 7412); test: BSK_LPS_VCAM1: BioMAP Diversity Plus: LPS Assay for Vascular cell adhesion molecule 1 (VCAM1) Biomarker Activity (AID 2283086); settings: primary human HUVEC with PBMC; actives raise or lower the signal
# In short: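 Primary human vascular co-culture (umbilical vein endothelium plus PBMC) stimulated with LPS received chemical; 24 h later VCAM-1 was read by ELISA. Overt cytotoxicity was assessed by sulforhodamine B staining of parallel cultures at the same time point.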
# CD38, CD38 (gene 952) = test: BSK_SAg_CD38: BioMAP Diversity Plus: SAg Assay for CD38 Biomarker Activity (AID 2283087); settings: primary human HUVEC with PBMC; actives raise or lower the signal
# In short: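 Fluorescence ELISA of cell-surface CD38 served as the read-out, with either increase or decrease fitted against DMSO controls. Cells were a human umbilical vein endothelium plus PBMC co-culture under SEB/TSST-1 stimulation, measured 24 h after dosing.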
# [8] = read-out: Monocyte Chemoattractant Protein-1 (MCP1), CCL2 (gene 6347); test: BSK_SAg_MCP1: BioMAP Diversity Plus: SAg Assay for Monocyte Chemoattractant Protein-1 (MCP1) Biomarker Activity (AID 2283090); settings: primary human HUVEC with PBMC; actives raise or lower the signal
# In short: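 MCP-1 levels in the endothelial–PBMC SAg co-culture were quantified by ELISA at 24 h post-dosing; both increases and decreases versus DMSO scored. Cytotoxicity monitored by SRB total protein in parallel cultures.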
# [9] = read-out: E-selectin (Homo sapiens) (UniProt P16581); test: BSK_SAg_Eselectin: BioMAP Diversity Plus: SAg Assay for Eselectin Biomarker Activity (AID 2283091); settings: primary human HUVEC with PBMC; actives raise or lower the signal
# In short: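 HUVEC co-cultured with PBMC, compound dosed then read at 24 h; E-selectin measured by ELISA. Activity fitted bidirectionally against DMSO as negative control and baseline.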
# [10] = read-out: Monokine induced gamma interferon (MIG), CXCL9 (gene 4283); test: BSK_SAg_MIG: BioMAP Diversity Plus: SAg Assay for Monokine induced gamma interferon (MIG) Biomarker Activity (AID 2283092); settings: primary human HUVEC with PBMC; actives raise or lower the signal
# In short: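 Endothelial cells and PBMC were co-cultured, exposed to test chemicals, and sampled 24 h later. MIG was measured by ELISA, and responses were fitted in both directions relative to DMSO.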
# [11] = BSK_SAg_PBMCCytotoxicity: PBMC Cytotoxicity Assessment in the BioMAP Diversity Plus: SAg Assay (AID 2283093); settings: primary human HUVEC with PBMC;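 further: PBMC viability measured as Alamar Blue reduction fluorescence at 546/580 nm; fitted both ways against DMSO so a hit may be loss or gain of signal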;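 on AC50: PBMC superantigen activated with SEB plus TSST-1 one hour after compound addition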
# In short: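 Compound added to 75,000 PBMC/well for 1 h; SEB and TSST-1 then added at 20 ng/mL final each; 90 h incubation; Alamar Blue 6 h; read 546/580 nm ex/em. Activity fitted bidirectionally relative to DMSO baseline.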
# [12] = read-out: Interleukin-8 (IL8), CXCL8 (gene 3576); test: BSK_SAg_IL8: BioMAP Diversity Plus: SAg Assay for Interleukin-8 (IL8) Biomarker Activity (AID 2283094); settings: primary human HUVEC with PBMC; actives raise or lower the signal
# In short: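 In this co-culture of human umbilical vein endothelium with peripheral blood mononuclear cells, IL-8 is assayed by ELISA at 24 h. DMSO serves as baseline for bidirectional curve fitting.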
# [13] = BSK_SAg_Proliferation: Cell Proliferation Assessment in the BioMAP Diversity Plus: SAg Assay (AID 2283095); settings: primary human HUVEC with PBMC;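 further: relative cell number as total protein by SRB absorbance in sub-confluent culture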
# In short: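 Readout is SRB-stained protein (560 nm) in a primary human HUVEC and PBMC co-culture; sub-confluent cultures are read at 96 h. Activity is fitted bidirectionally using DMSO as baseline.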
# [14] = BSK_SAg_SRB: Viability Assessment in the BioMAP Diversity Plus: SAg Assay (AID 2283096); settings: primary human HUVEC with PBMC;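 further: cells read one day after compound addition; hits may be either gain or loss of signal compared with DMSO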
# In short: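 Total protein by sulforhodamine B staining, 24 h after dosing, in HUVEC–PBMC co-culture; DMSO-referenced bidirectional fitting.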
# CD69, CD69 (gene 969) = test: BSK_SAg_CD69: BioMAP Diversity Plus: SAg Assay for CD69 Biomarker Activity (AID 2283089); settings: primary human HUVEC with PBMC; actives raise or lower the signal
# In short: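 Primary human vascular co-culture (umbilical vein endothelium with peripheral blood mononuclear cells) exposed to test chemical for 24 h. CD69 levels quantified by fluorescence ELISA; DMSO served as negative control for bidirectional fitting.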
# [15] = biological target: human CYP2A6, CYP2A6 (gene 1548) (UniProt P11509); test: NVS_ADME_hCYP2A6: NovaScreen (NVS) CYP450-related Enzyme Activity (ADME) Assay for human CYP2A6 (AID 2283099; active means hit-call score of the fitted dose curve at least 0.9, where 1 is the maximum)
# human CYP2A6, CYP2A6 (gene 1548), sequence (P11509 whole entry, looked up): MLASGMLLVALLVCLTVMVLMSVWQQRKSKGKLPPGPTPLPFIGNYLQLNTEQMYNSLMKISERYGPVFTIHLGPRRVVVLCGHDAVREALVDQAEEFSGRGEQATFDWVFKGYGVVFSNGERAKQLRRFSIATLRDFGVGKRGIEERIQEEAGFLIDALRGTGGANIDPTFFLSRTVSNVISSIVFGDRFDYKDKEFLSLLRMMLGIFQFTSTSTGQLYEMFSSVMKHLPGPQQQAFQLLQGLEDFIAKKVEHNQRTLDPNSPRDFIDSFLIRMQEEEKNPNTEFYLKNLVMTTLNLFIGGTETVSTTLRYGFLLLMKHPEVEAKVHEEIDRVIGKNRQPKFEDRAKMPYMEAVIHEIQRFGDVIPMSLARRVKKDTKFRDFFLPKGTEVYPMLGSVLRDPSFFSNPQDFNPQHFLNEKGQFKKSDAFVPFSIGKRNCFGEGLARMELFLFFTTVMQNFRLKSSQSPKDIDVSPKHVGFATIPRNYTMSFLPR
# In short: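 Cell-free fluorescence readout of recombinant human CYP2A6 expressed in insect cells, read 0.5 h after dosing; loss of signal versus acetonitrile negative control. Primary screen in duplicate at 10 uM; actives re-run in concentration-response up to 20 uM.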
# Tumor necrosis factor (Homo sapiens), sequence (P01375 whole entry, looked up): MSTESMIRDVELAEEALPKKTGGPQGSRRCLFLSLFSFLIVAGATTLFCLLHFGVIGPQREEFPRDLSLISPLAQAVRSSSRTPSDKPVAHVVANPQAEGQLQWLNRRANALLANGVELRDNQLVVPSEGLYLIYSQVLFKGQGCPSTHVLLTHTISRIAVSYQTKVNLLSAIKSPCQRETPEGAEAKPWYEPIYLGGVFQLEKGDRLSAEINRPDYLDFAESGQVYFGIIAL
# E-selectin (Homo sapiens), sequence (P16581 whole entry, looked up): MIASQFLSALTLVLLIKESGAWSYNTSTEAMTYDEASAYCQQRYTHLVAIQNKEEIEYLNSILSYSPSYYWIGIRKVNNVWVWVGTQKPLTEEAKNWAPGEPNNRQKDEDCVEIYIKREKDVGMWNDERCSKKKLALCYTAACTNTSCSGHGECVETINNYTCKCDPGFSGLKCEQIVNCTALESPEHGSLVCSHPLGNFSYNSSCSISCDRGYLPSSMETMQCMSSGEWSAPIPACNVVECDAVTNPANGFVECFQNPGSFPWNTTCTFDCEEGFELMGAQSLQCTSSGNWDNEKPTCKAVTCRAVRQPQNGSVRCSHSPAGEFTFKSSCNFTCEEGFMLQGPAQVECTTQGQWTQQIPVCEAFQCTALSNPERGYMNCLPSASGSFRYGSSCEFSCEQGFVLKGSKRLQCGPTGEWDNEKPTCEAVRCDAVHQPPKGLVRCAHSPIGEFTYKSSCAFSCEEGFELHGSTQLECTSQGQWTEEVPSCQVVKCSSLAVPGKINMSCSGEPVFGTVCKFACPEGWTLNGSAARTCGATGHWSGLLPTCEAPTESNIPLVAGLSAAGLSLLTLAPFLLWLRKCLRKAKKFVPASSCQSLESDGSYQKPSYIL
smiles,measurement,setting,value
ClC(Cl)=C(c1ccc(Cl)cc1)c1ccccc1Cl,AC50,[1],26 µM (active)
same,AC50,[2],29.6 µM (active)
same,outcome,[3],inactive
same,AC50,[4],20 µM (active)
same,AC50,[5],20 µM (active)
same,AC50,[6],31.7 µM (active)
same,AC50,[7],32.9 µM (active)
same,AC50,"CD38, CD38 (gene 952)",20 µM (active)
same,AC50,[8],25.9 µM (active)
same,AC50,[9],20 µM (active)
same,AC50,[10],20 µM (active)
same,AC50,[11],10.9 µM (active)
same,AC50,[12],20 µM (active)
same,AC50,[13],6.98 µM (active)
same,AC50,[14],30.3 µM (active)
O=P(OCC(Br)CBr)(OCC(Br)CBr)OCC(Br)CBr (stereo not drawn),outcome,[1],inactive
same,outcome,[2],inactive
same,outcome,[3],inactive
same,outcome,[4],inactive
same,outcome,[5],inactive
same,outcome,[6],inactive
same,outcome,[7],inactive
same,outcome,"CD38, CD38 (gene 952)",inactive
same,outcome,[8],inactive
same,outcome,[9],inactive
same,outcome,[10],inactive
same,outcome,[11],inactive
same,outcome,[12],inactive
same,outcome,[13],inactive
same,outcome,[14],inactive
Cc1cccc(N)c1,outcome,[1],inactive
same,outcome,[2],inactive
same,outcome,[3],inactive
same,outcome,[4],inactive
same,outcome,[5],inactive
same,outcome,[6],inactive
same,outcome,[7],inactive
same,outcome,"CD38, CD38 (gene 952)",inactive
same,outcome,[8],inactive
same,outcome,[9],inactive
same,outcome,[10],inactive
same,outcome,[11],inactive
same,outcome,[12],inactive
same,outcome,[13],inactive
same,outcome,[14],inactive
O=P1(N(CCCl)CCCl)NCCCO1 (stereo not drawn),outcome,[1],inactive
same,outcome,[2],inactive
same,outcome,[3],inactive
same,outcome,[4],inactive
same,outcome,[5],inactive
same,outcome,[6],inactive
same,outcome,[7],inactive
same,outcome,"CD38, CD38 (gene 952)",inactive
same,outcome,"CD69, CD69 (gene 969)",inactive
same,outcome,[8],inactive
same,outcome,[9],inactive
same,outcome,[10],inactive
same,outcome,[11],inactive
same,outcome,[12],inactive
same,outcome,[13],inactive
same,outcome,[14],inactive
COCCOCCO,outcome,[1],inactive
same,AC50,[2],27.5 µM (active)
same,outcome,[3],inactive
same,outcome,[4],inactive
same,outcome,[5],inactive
same,outcome,[6],inactive
same,outcome,[7],inactive
same,outcome,"CD38, CD38 (gene 952)",inactive
same,outcome,[8],inactive
same,outcome,[9],inactive
same,outcome,[10],inactive
same,outcome,[11],inactive
same,outcome,[12],inactive
same,outcome,[13],inactive
same,outcome,[14],inactive
CCCCOCCOP(=O)(OCCOCCCC)OCCOCCCC,outcome,[1],inactive
same,outcome,[2],inactive
same,outcome,[3],inactive
same,outcome,[4],inactive
same,outcome,[5],inactive
same,outcome,[6],inactive
same,outcome,[7],inactive
same,outcome,"CD38, CD38 (gene 952)",inactive
same,outcome,"CD69, CD69 (gene 969)",inactive
same,outcome,[8],inactive
same,outcome,[9],inactive
same,outcome,[10],inactive
same,outcome,[11],inactive
same,outcome,[12],inactive
same,outcome,[13],inactive
same,outcome,[14],inactive
O=C(O)C1C(C(=O)O)C2(Cl)C(Cl)=C(Cl)C1(Cl)C2(Cl)Cl (stereo not drawn),outcome,[1],inactive
same,outcome,[2],inactive
same,outcome,[3],inactive
same,outcome,[4],inactive
same,outcome,[5],inactive
same,outcome,[6],inactive
same,outcome,[7],inactive
same,outcome,"CD38, CD38 (gene 952)",inactive
same,outcome,[8],inactive
same,outcome,[9],inactive
same,outcome,[10],inactive
same,outcome,[11],inactive
same,outcome,[12],inactive
same,outcome,[13],inactive
same,outcome,[14],inactive
same,outcome,[15],inactive
